Inconclusive results are not listed. Activity calls are given as the source filed them. Unless noted, calls come from the whole dose curve; as a rule, active = well fitted curve in the direction sought with a large enough effect; inconclusive = small, poorly fitted or top-dose-only effect, or another doubt; inactive = no such curve, though single readings can be large; an effect the other way counts as inactive or inconclusive.
Columns and labels:
[1] = target: alpha-glucosidase (Oryza sativa, rice) (UniProt Q653V4); assay: Counterscreen for Glucocerebrosidase Inhibitors: qHTS Assay for Rice alpha-Glucosidase at pH 5.0 (AID 997);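 note: 0% = full activity with enzyme and -100% = basal without enzyme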
Method in brief: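 Endpoint fluorogenic assay at pH 5.0: compounds (0.7 nM to 77 uM) titrated against 4 nM rice enzyme and 400 uM 4-MU-alpha-glucoside for 20 min at room temperature; NaOH/glycine stop, read ex 365/em 440 nm, Hill-fitted AC50.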

[2] = Validation of Assay for Modulators of Lamin A Splicing (AID 1459; active = well fitted curve in the direction sought with a large enough effect in the signal ratio; the % refers to the signal ratio;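 note: cells exposed to compound for two days before reading; 0% is about no effect; ratio rise marks activators and ratio drop marks inhibitors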)
Method in brief: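 Splicing correction read as GFP (500-530 nm) over DsRed2 (575-640 nm) object intensity after 48 h compound exposure of reporter HeLa S3 clones (600 cells/well, 2% FBS medium); ancitabine and cycloheximide titrations, 0.5% DMSO as vehicle.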

[3] = target: DNA repair nuclease/redox regulator APEX1 (Homo sapiens) (UniProt P27695); assay: qHTS Validation Assay for Inhibitors of the Human Apurinic/apyrimidinic Endonuclease 1 (APE1) (AID 1705; note: potency is the fitted concentration of half-maximal effect;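 for activity change, negative = inhibition: TAMRA fluorescence gain over two minutes as APE1 cuts a quenched THF abasic duplex; % is set by controls: 0 for no effect and ±100 for the full control effect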)
Method in brief: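 Activity read as rising fluorescence (598 nm emission, 525 nm excitation) from incision of a TAMRA/BHQ-2 duplex carrying a THF abasic site (50 nM). Compound and enzyme sat 15 min at RT before substrate start; signal change between first and third 60-s reads.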

[4] = Counterscreen for APE1 Inhibitors: Fluorescent Dye Displacement Validation Assay (AID 1707); note: potency is the fitted concentration of half-maximal effect;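 for activity change, negative = inhibition: plate controls were ThO with dsDNA and no compound for no effect and ThO without dsDNA for full effect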
Method in brief: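 Signal: ThO fluorescence (ex 480 nm/em 540 nm) on binding 50 nM dsDNA; displacement by test compound reduces it. Conditions: 250 nM dye, 50 mM Tris-HCl pH7.5, 2 mM MgCl2, 50mM NaCl, 0.01% Tween-20.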

[5] = target: Endonuclease 4 (Escherichia coli (strain K12)) (UniProt P0A6C1); assay: Counterscreen for APE1 Inhibitors: qHTS Validation Assay for Inhibitors of Endonuclease IV (AID 1708); note: % is set by controls: 0 for no effect and ±100 for the full control effect
Method in brief: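 Read-out: fluorescence rise (ex 525/em 598 nm) from incision of a TAMRA/BHQ-2 double-stranded THF abasic-site substrate (50 nM), measured kinetically; third-minus-first read difference gave reaction progress. Enzyme 2 nM.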

[6] = qHTS for differential inhibitors of proliferation of Plasmodium falciparum line 7G8 (AID 1815);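 note: parasite growth measured after three days of incubation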; note: potency is the fitted concentration of half-maximal effect;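 for activity change, negative = inhibition: plate controls were vehicle wells for no effect and reference inhibitor wells for full effect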
[7] = qHTS for differential inhibitors of proliferation of Plasmodium falciparum line GB4 (AID 1816); settings: Potency: Plasmodium falciparum GB4 proliferation inhibition;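 note: parasite growth measured after 72 h incubation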; note: potency is the fitted concentration of half-maximal effect;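 for activity change, negative = inhibition: 0% = vehicle DMSO and -100% = reference inhibitor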
[8] = qHTS for differential inhibitors of proliferation of Plasmodium falciparum line 3D7 (AID 1876); note: potency is the fitted concentration of half-maximal effect
[9] = qHTS for differential inhibitors of proliferation of Plasmodium falciparum line D10 (AID 1877);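 note: parasites grown with compound for 72 h before DNA staining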; note: potency is the fitted concentration of half-maximal effect;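 for activity change, negative = inhibition: plate controls were vehicle wells for no effect and reference inhibitor wells for full effect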
[10] = qHTS for differential inhibitors of proliferation of Plasmodium falciparum line W2 (AID 1883); settings: Potency: Plasmodium falciparum W2 proliferation inhibition;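 note: parasites grown with compound for 72 h before lysis and staining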; note: potency is the fitted concentration of half-maximal effect;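 for activity change, negative = inhibition: 0% = vehicle wells and -100% = control inhibitor wells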
[11] = target: Alpha-galactosidase A (Homo sapiens) (UniProt P06280); assay: Counterscreen for Glucocerebrosidase Inhibitors: qHTS Assay for Human alpha-Galactosidase at pH 4.5 (AID 992); note: 0% is about no effect
Method in brief: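 Citrate buffer pH 4.5, Tween-20 0.005%. Enzyme 2 nM, substrate 80 uM, 20 min RT. Stop pH 10. Fluorescence Ex 365/Em 440. AC50 by Hill fit.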

[12] = qHTS for differential inhibitors of proliferation of Plasmodium falciparum line Dd2 (AID 1882); settings: Potency: Plasmodium falciparum Dd2 proliferation inhibition; note: nearly all actives have a fitted effect of over 65% in size; note: potency is the fitted concentration of half-maximal effect;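 for activity change, negative = inhibition: compound exposure of 72 h on infected erythrocytes; plate controls were DMSO vehicle for no effect and 0.29 µM artemisinin for full effect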
Method in brief: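 RBC culture, 0.3% parasitemia / 2.5% Hct final; cpd added by pin tool in DMSO; 72 h, 37 C, 5% CO2; lysis buffer + SYBR Green I, o/n RT dark; FI 485/535; norm. to artemisinin 0.29 uM and DMSO.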

[13] = Cell Viability - LYMP2-018 (AID 985); note: potency is the fitted concentration of half-maximal effect; nearly all actives have a fitted effect of over 50% in size
Method in brief: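 2500 cells/well; 5 hr 37 C; cmpd 24 hr 37 C, complete medium; CellTiter-Glo 30 min RT; luminescence. Tetraoctylammonium bromide positive control. AC50 via Hill fit.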

[14] = Cell Viability - LYMP2-022 (AID 987); note: potency is the fitted concentration of half-maximal effect; nearly all actives have a fitted effect of over 55% in size
Method in brief: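 Luminescent ATP read-out (CellTiter-Glo, 30 min, RT) after 24 hr, 37 C compound exposure of 2500 human lymphoblastoid cells/well in complete medium. Cytotoxicity taken as concentration-dependent ATP loss; AC50 from standard Hill equation.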

[15] = Cell Viability - LYMP2-024 (AID 988); note: potency is the fitted concentration of half-maximal effect; nearly all actives have a fitted effect of over 60% in size
Method in brief: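 ATP-based luminescence (CellTiter-Glo, 30 min RT) after 24 h compound exposure at 37 C of 2500 lymphoblastoid cells/well; decrease in ATP taken as cytotoxicity. qHTS concentration-response fitted to standard Hill equation for AC50.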

[16] = Cell Viability - LYMP1-002 - Assay at 40 hr (AID 994); note: potency is the fitted concentration of half-maximal effect; nearly all actives have a fitted effect of over 60% in size
Method in brief: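 qHTS cytotoxicity; 2500 cells/well, 5 hr 37 C settle, compound 40 hr 37 C. CellTiter-Glo, 30 min RT, luminescence (ATP). Concentration-response, Hill fit → AC50. Pos. ctrl tetraoctylammonium bromide.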

[17] = qHTS Assay for Lipid Storage Modulators (AID 1519; calls by dose curve; for activity change, negative = inhibition: % is set by controls: 0 for no effect and ±100 for the full control effect); settings: Drosophila S3 cells, BODIPY lipid droplet/cell ratio, laser cytometry, cells loaded with oleic acid
Method in brief: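 Cells seeded at 5,000 per well were treated with compounds over a concentration series and loaded with oleic acid (400 uM, as added). Lipid droplet fluorescence (488 nm excitation, 500-530 nm channel) was read by laser-scanning cytometry and normalized to 20 uM Triacsin C.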

[18] = measured here: cell count channel max response
[19] = measured here: lipid channel max response

Sequence of DNA repair nuclease/redox regulator APEX1 (Homo sapiens) (P27695 whole entry, looked up): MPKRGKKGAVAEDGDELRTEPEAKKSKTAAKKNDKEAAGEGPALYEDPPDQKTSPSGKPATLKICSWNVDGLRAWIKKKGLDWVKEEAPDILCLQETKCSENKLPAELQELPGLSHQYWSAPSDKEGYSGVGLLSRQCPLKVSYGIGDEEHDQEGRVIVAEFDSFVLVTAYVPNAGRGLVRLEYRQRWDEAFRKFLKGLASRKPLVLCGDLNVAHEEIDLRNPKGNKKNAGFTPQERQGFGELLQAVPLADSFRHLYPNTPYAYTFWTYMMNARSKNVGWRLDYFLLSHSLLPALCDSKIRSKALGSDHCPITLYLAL
Sequence of Alpha-galactosidase A (Homo sapiens) (P06280 whole entry, looked up): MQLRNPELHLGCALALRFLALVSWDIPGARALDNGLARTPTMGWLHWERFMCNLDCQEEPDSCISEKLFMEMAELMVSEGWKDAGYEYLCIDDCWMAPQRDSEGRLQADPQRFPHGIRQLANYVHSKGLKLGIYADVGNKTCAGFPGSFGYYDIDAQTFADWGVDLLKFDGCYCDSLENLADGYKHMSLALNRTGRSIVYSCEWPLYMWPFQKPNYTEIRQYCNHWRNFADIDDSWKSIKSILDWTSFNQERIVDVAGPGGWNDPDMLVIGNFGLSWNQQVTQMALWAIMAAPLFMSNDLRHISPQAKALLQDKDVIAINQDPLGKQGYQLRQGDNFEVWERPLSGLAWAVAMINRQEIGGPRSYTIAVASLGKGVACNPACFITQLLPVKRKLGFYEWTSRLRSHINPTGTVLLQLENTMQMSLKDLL

N#C/C(=C\c1ccc(O)c(O)c1)C(=O)NCc1ccccc1
inactive: outcome [1] | outcome [2] | Potency [3] | Potency [4] | Potency [5]
active: Potency [6] 12.6 µM | Potency [7] 11.2 µM | Potency [8] 10 µM | Potency [9] 17.8 µM | Potency [10] 11.2 µM

CCCn1c(=O)c2[nH]c(-c3ccc(OCC(=O)NCCN)cc3)nc2n(CCC)c1=O
inactive: outcome [11] | outcome [1] | outcome [2] | Potency [3] | Potency [4] | Potency [5]
active: Potency [7] 10 µM | Potency [10] 12.6 µM

C[N+](C)(CCCCCC[N+](C)(C)CCCN1C(=O)c2cccc3cccc(c23)C1=O)CCCN1C(=O)c2cccc3cccc(c23)C1=O
active: Potency [3] 3.55 µM | Potency [4] 5.62 µM | Potency [6] 0.794 µM | Potency [7] 0.316 µM | Potency [8] 0.0631 µM | Potency [9] 0.631 µM | Potency [12] 2.24 µM | Potency [10] 0.631 µM
inactive: outcome [1] | outcome [2] | Potency [5]

c1cnc2c(c1)ccc1cccnc12
inactive: outcome [1] | outcome [2] | Potency [3] | Potency [4]
active: Potency [13] 25.1 µM | Potency [14] 12.6 µM | Potency [15] 12.6 µM | Potency [16] 12.6 µM | Potency [6] 1.58 µM | Potency [7] 2 µM | Potency [8] 2 µM | Potency [9] 2.51 µM | Potency [12] 2 µM | Potency [10] 1 µM

O=C(O)Cc1ccc(-c2ccccc2)cc1
-5.4%: max response [17, 19]
-7.71%: max response [17, 18]
inactive: activity change, negative = inhibition ([17]; at 25.7 µM (top of the series)) 1.48%

Nc1cc(-c2ccncc2)c[nH]c1=O
5.25%: max response [17, 18]
9.64%: max response [17, 19]
inactive: activity change, negative = inhibition ([17]; at 25.7 µM (top of the series)) 3.03%

NCCNC(=O)c1ncsc1-c1cccc(F)c1
inactive: outcome [11] | outcome [1] | outcome [2] | Potency [3] | Potency [4] | Potency [5] | Potency [8] | Potency [9]

CCCCCCOc1ccccc1C(N)=O
24%: max response [17, 19]
inactive: activity change, negative = inhibition ([17]; at 57.5 µM (top of the series)) 12.4%
7.6%: max response [17, 18]

Oc1c(Br)cc(Br)c2cccnc12
3.22%: max response [17, 19]
0.383%: max response [17, 18]
inactive: activity change, negative = inhibition ([17]; at 57.5 µM (top of the series)) 1.03%

CC(=O)N[C@H](C(=O)O)C(C)(C)SN=O
inactive: outcome [2] | Potency [3] | Potency [4] | Potency [5] | Potency [6] | Potency [7] | Potency [8] | Potency [9] | Potency [12] | Potency [10]

C[C@@H](NC(=O)/C(C#N)=C/c1ccc(O)c(O)c1)c1ccccc1
active: Potency [6] 11.2 µM | Potency [7] 10 µM | Potency [9] 12.6 µM | Potency [10] 11.2 µM
inactive: outcome [1] | outcome [2] | Potency [4] | Potency [5]

CC(=O)SCC[N+](C)(C)C
inactive: outcome [1] | outcome [2] | Potency [3] | Potency [4] | Potency [6] | Potency [7] | Potency [8] | Potency [9] | Potency [12] | Potency [10]

COc1cc(NC(C)CCCN)c2ncccc2c1 (stereo unspecified)
inactive: activity change, negative = inhibition ([17]; at 57.5 µM (top of the series)) 7.1%
28.1%: max response [17, 19]
14.8%: max response [17, 18]

Nc1ccc(C(=O)O)c(O)c1
inactive: activity change, negative = inhibition ([17]; at 57.5 µM (top of the series)) -7.1%
14%: max response [17, 19]
19.5%: max response [17, 18]

O=C(O)[C@@H]1C[C@H](C(=O)O)N1
inactive: outcome [2] | Potency [4] | Potency [5] | Potency [6] | Potency [7] | Potency [8] | Potency [9] | Potency [12] | Potency [10]

From PubChem BioAssay (NCATS)
